This is an account of results in article PMC7862700, “An all-to-all approach to the identification of sequence-specific readers for epigenetic DNA modifications on cytosine”.

Assay in all cases: DAPPL (digital affinity profiling via proximity ligation, sequencing); 10 mM Tris-HCl pH 7.5, 50 mM NaCl, 1 mM DTT, 4% glycerol, room temperature, 30 min; GST-TFs on glutathione beads, 16-mer random dsDNA library, 0.1% formaldehyde crosslink after washing; high values mean tight binding
Conditions in all cases: protein: recombinant; tags: N-terminal GST; dsDNA, one strand shown

The target in one assay is T1, ELK1 (Homo sapiens, UniProt P19419 1-428).
T1 sequence: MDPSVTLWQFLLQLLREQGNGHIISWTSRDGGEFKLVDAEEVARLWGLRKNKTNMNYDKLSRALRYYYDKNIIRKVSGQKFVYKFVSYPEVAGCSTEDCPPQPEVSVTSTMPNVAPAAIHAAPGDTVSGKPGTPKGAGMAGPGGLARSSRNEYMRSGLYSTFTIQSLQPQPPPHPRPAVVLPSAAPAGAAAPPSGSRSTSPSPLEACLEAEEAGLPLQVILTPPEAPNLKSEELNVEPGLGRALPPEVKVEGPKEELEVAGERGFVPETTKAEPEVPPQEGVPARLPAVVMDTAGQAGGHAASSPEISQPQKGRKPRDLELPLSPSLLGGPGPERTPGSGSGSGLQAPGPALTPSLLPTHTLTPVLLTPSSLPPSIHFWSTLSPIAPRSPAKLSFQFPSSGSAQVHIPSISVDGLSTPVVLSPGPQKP
A digest of the protocol:
(§1)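 GST fusions of human transcription factors were expressed in yeast and captured with glutathione beads. Once given DNA barcodes and pooled alongside a tag-only sample, they were incubated for 30 min at room temperature with 200 nmole of a random double-stranded 16-mer DNA library in Tris/NaCl/DTT/glycerol buffer, then washed, crosslinked (0.1% formaldehyde), proximity-ligated, PCR-amplified and sequenced on an Illumina NextSeq500. The binding signal of each hexamer is its read frequency for a factor divided by its frequency for the tag-only sample.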

A further assay concerns the target T2, GABPA (Homo sapiens, UniProt Q06546 1-454).
T2 sequence: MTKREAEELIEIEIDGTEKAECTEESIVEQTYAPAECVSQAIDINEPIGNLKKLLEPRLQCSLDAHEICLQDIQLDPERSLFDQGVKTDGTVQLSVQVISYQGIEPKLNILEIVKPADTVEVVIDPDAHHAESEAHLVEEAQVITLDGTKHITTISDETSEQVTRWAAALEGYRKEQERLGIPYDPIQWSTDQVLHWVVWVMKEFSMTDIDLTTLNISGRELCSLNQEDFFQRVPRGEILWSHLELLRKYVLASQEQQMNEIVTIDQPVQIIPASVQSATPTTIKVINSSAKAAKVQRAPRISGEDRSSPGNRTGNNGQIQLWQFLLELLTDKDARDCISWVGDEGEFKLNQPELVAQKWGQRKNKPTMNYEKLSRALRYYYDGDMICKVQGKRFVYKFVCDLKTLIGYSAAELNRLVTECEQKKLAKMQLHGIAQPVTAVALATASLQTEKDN
A digest of the protocol: as §1

The target in the next assay is T3, ERG (Homo sapiens, UniProt P11308 1-479).
T3 sequence: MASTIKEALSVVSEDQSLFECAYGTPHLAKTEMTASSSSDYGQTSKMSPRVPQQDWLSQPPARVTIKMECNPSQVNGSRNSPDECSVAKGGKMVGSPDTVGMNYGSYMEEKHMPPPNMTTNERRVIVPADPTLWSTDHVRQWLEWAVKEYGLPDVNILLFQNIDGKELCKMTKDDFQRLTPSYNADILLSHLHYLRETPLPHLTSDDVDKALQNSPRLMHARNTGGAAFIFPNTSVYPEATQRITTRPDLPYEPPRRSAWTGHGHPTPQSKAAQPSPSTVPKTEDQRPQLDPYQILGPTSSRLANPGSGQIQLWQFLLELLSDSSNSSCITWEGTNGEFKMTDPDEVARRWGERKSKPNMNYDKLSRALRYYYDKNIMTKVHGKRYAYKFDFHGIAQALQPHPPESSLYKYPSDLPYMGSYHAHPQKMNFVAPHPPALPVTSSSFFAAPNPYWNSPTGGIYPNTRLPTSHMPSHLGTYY
A digest of the protocol:
as §1

In the next assay the target is ELF1 (Homo sapiens, UniProt P32519 1-619). A digest of the protocol:
as §1

A further assay deals with T4, EHF (Homo sapiens, UniProt Q9NZC4 1-300).
T4 sequence: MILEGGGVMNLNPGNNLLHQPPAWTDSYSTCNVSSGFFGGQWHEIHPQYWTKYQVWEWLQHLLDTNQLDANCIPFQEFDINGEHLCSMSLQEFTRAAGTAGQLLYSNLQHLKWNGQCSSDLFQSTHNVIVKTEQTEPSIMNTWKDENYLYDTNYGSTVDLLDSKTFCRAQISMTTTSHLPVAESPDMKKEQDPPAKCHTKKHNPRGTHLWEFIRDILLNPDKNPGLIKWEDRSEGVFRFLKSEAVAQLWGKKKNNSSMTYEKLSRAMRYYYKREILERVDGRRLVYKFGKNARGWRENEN
A digest of the protocol: as §1

The target in the next assay is SPI1 (Homo sapiens, UniProt P17947 1-270). Summed up:
as §1

The next assay has as its target SPIB (Homo sapiens, UniProt Q01892 1-262). Summed up: as §1
For a further assay, the target named is T5, FEV (Homo sapiens, UniProt Q99581 1-238).
T5 sequence: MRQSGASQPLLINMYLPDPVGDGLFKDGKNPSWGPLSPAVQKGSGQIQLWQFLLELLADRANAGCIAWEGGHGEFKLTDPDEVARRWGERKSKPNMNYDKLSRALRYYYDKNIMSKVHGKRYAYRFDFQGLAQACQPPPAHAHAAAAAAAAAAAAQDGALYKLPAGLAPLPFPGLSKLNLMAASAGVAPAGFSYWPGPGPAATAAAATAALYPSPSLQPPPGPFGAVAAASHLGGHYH
Summed up: as §1

The target of a further assay is ETV5 (Homo sapiens, UniProt P41161 1-510). A digest of the protocol:
as §1

For a further assay, the target named is ELF4 (Homo sapiens, UniProt Q99607 1-663). Summed up:
as §1

In another assay the target is T6, ELK4 (Homo sapiens, UniProt P28324-2 1-405).
T6 sequence: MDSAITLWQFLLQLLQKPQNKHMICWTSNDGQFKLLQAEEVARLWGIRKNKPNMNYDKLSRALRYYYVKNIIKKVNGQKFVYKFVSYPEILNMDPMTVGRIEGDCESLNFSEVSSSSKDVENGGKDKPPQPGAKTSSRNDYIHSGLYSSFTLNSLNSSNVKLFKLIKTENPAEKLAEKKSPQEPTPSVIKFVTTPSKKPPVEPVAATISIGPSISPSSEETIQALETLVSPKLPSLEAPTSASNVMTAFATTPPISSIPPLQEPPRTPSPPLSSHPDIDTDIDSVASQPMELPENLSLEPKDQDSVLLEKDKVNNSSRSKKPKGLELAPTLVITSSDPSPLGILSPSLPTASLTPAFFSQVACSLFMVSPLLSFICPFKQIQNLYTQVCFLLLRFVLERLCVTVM
A digest of the protocol:
as §1

The target of a further assay is T7, ETV2 (Homo sapiens, UniProt O00321 1-342).
T7 sequence: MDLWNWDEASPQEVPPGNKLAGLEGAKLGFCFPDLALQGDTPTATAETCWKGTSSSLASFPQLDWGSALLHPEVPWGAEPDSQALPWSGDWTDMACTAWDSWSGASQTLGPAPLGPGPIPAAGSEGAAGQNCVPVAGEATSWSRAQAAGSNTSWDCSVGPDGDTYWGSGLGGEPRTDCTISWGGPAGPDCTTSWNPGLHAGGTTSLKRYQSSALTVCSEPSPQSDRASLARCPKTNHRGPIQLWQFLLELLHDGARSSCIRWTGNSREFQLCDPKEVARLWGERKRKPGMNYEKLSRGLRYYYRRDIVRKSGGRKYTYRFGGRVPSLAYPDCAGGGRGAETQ
Summed up: as §1

The next assay concerns the target T8, ELF3 (Homo sapiens, UniProt P78545 1-371).
T8 sequence: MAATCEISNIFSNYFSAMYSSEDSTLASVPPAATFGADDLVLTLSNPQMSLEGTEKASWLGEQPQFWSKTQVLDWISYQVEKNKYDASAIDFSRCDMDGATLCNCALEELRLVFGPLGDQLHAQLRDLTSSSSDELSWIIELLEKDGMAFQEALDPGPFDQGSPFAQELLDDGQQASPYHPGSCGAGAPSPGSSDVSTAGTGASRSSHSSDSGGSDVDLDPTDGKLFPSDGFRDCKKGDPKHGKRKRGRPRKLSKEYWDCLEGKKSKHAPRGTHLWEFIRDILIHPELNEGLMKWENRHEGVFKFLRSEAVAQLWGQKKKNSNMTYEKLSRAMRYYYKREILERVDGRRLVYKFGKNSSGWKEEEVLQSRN
Summed up: as §1

Another assay concerns the target ETV1 (Homo sapiens, UniProt P50549 1-477). A digest of the protocol: as §1
Another assay has as its target T9, ERF (Homo sapiens, UniProt P50548 1-548).
T9 sequence: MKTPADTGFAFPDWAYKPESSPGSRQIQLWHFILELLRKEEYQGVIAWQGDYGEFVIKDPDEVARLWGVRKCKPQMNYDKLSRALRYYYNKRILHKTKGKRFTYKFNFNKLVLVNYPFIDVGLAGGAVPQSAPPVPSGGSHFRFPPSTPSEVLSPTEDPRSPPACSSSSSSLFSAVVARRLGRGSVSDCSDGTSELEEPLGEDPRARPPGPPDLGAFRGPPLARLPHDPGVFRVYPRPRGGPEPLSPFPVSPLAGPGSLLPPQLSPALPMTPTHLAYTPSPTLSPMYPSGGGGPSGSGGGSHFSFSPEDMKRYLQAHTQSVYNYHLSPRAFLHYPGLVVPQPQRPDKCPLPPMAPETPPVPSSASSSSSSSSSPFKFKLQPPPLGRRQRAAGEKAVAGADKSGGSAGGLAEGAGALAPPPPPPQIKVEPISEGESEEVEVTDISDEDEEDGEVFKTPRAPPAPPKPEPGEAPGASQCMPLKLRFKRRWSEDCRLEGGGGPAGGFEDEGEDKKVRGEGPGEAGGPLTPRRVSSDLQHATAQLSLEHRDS
Summed up: as §1

For a further assay, the target named is T10, ETV3L (Homo sapiens, UniProt Q6ZN32 1-361).
T10 sequence: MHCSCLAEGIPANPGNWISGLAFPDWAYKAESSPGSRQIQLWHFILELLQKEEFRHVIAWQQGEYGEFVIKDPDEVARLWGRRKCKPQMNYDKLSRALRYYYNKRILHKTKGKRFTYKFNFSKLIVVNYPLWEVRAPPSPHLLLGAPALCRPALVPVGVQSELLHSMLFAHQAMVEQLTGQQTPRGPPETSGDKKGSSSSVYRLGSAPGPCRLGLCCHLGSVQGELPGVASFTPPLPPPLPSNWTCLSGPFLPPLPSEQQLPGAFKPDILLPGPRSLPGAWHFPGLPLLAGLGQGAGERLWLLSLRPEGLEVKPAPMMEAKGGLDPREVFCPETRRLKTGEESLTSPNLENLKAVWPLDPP
Summed up:
as §1

Another assay concerns the target T11, ETS2 (Homo sapiens, UniProt P15036 1-469).
T11 sequence: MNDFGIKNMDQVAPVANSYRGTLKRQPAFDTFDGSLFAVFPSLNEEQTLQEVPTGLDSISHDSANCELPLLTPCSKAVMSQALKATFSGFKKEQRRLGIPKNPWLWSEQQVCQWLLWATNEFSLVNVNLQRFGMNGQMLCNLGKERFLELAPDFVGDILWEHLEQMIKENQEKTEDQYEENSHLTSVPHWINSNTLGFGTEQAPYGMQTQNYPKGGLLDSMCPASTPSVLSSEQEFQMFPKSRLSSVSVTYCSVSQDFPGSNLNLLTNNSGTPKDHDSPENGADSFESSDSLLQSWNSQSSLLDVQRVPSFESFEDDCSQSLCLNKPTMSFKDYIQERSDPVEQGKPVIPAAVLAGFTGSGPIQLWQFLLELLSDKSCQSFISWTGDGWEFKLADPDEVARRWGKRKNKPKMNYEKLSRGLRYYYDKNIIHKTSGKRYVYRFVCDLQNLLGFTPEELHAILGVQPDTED
A digest of the protocol:
as §1

For a further assay, the target named is T12, ETV7 (Homo sapiens, UniProt Q9Y603 1-341).
T12 sequence: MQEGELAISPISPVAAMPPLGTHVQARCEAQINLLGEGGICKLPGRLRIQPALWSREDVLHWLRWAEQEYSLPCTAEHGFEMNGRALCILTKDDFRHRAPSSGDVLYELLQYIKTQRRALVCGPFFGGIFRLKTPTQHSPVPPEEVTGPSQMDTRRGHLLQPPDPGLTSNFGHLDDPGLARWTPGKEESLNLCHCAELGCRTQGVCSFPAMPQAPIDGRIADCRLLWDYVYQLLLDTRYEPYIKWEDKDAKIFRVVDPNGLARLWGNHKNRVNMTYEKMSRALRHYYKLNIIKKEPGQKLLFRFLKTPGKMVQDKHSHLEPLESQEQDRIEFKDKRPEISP
Summed up:
as §1

The target in a further assay is T13, ETV3 (Homo sapiens, UniProt P41162-2 1-143).
T13 sequence: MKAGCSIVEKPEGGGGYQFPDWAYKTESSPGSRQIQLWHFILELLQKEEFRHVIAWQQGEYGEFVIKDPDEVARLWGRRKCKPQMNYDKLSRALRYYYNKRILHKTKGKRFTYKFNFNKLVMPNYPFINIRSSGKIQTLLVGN
A digest of the protocol: as §1

A further assay concerns the target ETV6 (Homo sapiens, UniProt P41212 1-452). Summed up:
as §1

Chain of ELF4 (Q99607 whole entry): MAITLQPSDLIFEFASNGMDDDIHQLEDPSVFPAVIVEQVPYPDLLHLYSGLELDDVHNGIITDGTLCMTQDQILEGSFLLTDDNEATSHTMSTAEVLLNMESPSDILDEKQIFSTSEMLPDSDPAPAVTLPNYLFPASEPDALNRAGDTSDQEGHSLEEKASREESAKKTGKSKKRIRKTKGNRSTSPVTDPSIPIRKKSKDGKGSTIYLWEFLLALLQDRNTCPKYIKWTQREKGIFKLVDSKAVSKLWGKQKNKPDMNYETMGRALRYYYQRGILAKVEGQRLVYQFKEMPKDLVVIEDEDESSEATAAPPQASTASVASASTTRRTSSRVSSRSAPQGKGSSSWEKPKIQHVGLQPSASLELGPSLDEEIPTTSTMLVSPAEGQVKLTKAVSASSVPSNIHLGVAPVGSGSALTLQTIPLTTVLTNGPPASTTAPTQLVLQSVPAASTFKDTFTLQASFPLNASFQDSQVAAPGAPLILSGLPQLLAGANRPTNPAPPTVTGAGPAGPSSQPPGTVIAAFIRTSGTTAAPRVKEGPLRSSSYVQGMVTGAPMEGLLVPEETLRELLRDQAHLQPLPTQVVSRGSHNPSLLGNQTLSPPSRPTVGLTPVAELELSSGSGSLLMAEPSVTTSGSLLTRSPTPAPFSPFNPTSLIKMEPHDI
Chain of ELF1 (P32519 whole entry): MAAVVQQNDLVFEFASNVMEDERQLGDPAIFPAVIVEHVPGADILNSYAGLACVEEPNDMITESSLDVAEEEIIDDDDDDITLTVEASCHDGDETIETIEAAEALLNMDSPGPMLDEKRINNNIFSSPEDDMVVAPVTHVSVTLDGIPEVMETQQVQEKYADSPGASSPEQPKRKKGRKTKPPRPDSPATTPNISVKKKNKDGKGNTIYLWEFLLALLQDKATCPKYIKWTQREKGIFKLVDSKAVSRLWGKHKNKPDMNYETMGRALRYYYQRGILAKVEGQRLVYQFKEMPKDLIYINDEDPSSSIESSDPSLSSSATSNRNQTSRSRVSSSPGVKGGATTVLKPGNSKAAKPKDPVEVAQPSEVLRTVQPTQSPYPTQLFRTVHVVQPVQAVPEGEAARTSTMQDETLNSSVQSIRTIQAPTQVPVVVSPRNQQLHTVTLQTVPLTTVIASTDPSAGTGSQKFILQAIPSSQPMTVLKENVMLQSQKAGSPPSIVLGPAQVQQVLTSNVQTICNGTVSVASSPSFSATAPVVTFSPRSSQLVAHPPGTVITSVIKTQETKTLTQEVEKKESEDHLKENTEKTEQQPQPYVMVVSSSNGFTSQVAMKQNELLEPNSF
Chain of SPIB (Q01892 whole entry): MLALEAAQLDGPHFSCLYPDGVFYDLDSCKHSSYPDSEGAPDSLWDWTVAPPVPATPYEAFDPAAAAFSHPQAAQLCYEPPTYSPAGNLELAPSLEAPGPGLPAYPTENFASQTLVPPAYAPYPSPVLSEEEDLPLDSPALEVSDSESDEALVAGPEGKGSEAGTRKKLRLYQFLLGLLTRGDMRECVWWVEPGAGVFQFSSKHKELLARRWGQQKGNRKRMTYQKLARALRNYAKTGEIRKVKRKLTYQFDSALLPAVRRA
Chain of ETV1 (P50549 whole entry): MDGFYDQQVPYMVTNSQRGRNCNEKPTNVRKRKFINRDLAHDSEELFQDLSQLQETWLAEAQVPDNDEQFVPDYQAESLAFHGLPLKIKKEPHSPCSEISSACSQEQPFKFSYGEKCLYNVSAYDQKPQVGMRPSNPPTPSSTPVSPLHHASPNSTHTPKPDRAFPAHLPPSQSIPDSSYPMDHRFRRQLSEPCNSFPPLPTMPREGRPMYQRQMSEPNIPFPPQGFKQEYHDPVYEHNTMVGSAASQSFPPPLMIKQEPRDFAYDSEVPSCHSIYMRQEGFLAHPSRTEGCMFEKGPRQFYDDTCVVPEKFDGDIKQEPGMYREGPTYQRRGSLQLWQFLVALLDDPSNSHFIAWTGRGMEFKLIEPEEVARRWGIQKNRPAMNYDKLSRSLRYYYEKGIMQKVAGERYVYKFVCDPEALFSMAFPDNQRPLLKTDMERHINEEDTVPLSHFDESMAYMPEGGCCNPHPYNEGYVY
Chain of ETV5 (P41161 whole entry): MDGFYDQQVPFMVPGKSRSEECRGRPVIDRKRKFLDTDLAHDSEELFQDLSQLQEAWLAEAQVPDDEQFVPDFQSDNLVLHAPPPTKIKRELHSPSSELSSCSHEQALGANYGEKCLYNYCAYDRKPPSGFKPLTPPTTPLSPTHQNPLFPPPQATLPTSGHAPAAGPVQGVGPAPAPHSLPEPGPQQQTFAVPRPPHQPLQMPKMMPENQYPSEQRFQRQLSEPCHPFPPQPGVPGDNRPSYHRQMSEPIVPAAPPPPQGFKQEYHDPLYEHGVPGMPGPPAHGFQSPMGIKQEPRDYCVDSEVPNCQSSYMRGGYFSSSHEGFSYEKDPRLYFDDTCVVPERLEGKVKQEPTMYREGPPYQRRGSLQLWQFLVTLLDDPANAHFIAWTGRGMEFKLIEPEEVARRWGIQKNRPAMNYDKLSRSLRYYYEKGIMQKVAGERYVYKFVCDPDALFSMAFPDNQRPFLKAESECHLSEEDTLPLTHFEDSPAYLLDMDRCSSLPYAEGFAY
Chain of ETV6 (P41212 whole entry): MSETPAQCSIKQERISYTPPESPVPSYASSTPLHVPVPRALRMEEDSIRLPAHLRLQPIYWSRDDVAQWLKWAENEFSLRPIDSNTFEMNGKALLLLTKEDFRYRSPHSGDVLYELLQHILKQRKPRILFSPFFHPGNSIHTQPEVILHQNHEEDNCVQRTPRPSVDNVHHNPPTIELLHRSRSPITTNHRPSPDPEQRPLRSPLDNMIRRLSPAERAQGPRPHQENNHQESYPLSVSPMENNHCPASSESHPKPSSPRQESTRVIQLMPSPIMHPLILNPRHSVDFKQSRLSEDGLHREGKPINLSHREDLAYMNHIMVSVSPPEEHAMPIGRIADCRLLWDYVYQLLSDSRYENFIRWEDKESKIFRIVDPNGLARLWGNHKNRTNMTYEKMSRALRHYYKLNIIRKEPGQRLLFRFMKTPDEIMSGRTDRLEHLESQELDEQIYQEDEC

As for CGTAAA, the binding signal is 1.12 fold enrichment (6-mer frequency, TF over GST control) with ELK1; 1.23 fold enrichment (6-mer frequency, TF over GST control) with GABPA; 1.13 fold enrichment (6-mer frequency, TF over GST control) in the assay with ERG; 1.07 fold enrichment (6-mer frequency, TF over GST control) with ELF1; 1.13 fold enrichment (6-mer frequency, TF over GST control) in the assay with EHF; 1.09 fold enrichment (6-mer frequency, TF over GST control) with SPI1. The binding signal with SPIB is 1.08 fold enrichment (6-mer frequency, TF over GST control); in the assay with FEV it was 1.04 fold enrichment (6-mer frequency, TF over GST control); in the assay with ETV5, 1.14 fold enrichment (6-mer frequency, TF over GST control); in the assay with ELF4 it was 1.11 fold enrichment (6-mer frequency, TF over GST control); with ELK4, 1.05 fold enrichment (6-mer frequency, TF over GST control); in the assay with ETV2, 1.21 fold enrichment (6-mer frequency, TF over GST control). Besides, the binding signal is 1.12 fold enrichment (6-mer frequency, TF over GST control) with ELF3; 1 fold enrichment (6-mer frequency, TF over GST control) with ETV1; 1.09 fold enrichment (6-mer frequency, TF over GST control) with ERF; 1.09 fold enrichment (6-mer frequency, TF over GST control) in the assay with ETV3L; 1.14 fold enrichment (6-mer frequency, TF over GST control) with ETS2; 1.08 fold enrichment (6-mer frequency, TF over GST control) in the assay with ETV7. The binding signal with ETV3 is 1.14 fold enrichment (6-mer frequency, TF over GST control); with ETV6, 1.17 fold enrichment (6-mer frequency, TF over GST control).
